# Test results from article PMC7862700, “An all-to-all approach to the identification of sequence-specific readers for epigenetic DNA modifications on cytosine”.
# Legend:
# Assay in all cases: DAPPL (digital affinity profiling via proximity ligation, sequencing); 10 mM Tris-HCl pH 7.5, 50 mM NaCl, 1 mM DTT, 4% glycerol, room temperature, 30 min; GST-TFs on glutathione beads, 16-mer random dsDNA library, 0.1% formaldehyde crosslink after washing; high values mean tight binding
# FEV = target: T1, FEV (Homo sapiens, UniProt Q99581 1-238); conditions: protein: recombinant; tags: N-terminal GST; dsDNA, one strand shown
# T1 sequence: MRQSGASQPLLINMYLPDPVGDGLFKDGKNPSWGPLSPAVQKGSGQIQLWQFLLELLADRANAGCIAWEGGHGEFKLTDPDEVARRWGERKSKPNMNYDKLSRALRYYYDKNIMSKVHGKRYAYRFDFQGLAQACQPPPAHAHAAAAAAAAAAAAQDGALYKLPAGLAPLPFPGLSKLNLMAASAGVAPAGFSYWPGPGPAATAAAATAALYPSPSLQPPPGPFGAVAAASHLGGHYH
# Procedure, shortened: (§1)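 The binding signal reported is, for every hexamer, its read frequency for a factor over its read frequency for the tag-only sample. Reads came from pools of yeast-expressed, GST-fused human transcription factors on glutathione beads, barcoded with DNA and mixed with that sample, which were incubated with 200 nmole of a random double-stranded 16-mer DNA library in Tris/NaCl/DTT/glycerol buffer at room temperature for 30 min. After washing, the pools were crosslinked with 0.1% formaldehyde, proximity-ligated with BsaI/T4 ligase for 1 h at 37 °C, PCR-amplified and sequenced on an Illumina NextSeq500.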
# ETV5 = ETV5 (Homo sapiens, UniProt P41161 1-510); conditions: protein: recombinant; tags: N-terminal GST; dsDNA, one strand shown
# Procedure, shortened: as §1
# HSF1 = HSF1 (Homo sapiens, UniProt Q00613 1-529); conditions: protein: recombinant; tags: N-terminal GST; chain copies: 3; dsDNA, one strand shown
# Procedure, shortened: as §1
# SPIC = target: T2, SPIC (Homo sapiens, UniProt Q8N5J4 1-248); conditions: protein: recombinant; tags: N-terminal GST; dsDNA, one strand shown
# T2 sequence: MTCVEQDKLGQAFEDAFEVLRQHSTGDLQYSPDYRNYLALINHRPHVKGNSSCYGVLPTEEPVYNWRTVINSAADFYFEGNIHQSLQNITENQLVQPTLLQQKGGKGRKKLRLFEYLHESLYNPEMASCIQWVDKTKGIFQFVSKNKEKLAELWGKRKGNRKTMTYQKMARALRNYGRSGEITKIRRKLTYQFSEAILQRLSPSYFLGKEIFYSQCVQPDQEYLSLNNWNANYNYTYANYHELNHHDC
# Procedure, shortened: as §1
# ELF4 = ELF4 (Homo sapiens, UniProt Q99607 1-663); conditions: protein: recombinant; tags: N-terminal GST; dsDNA, one strand shown
# Procedure, shortened: as §1
# ELK4 = target: T3, ELK4 (Homo sapiens, UniProt P28324-2 1-405); conditions: protein: recombinant; tags: N-terminal GST; dsDNA, one strand shown
# T3 sequence: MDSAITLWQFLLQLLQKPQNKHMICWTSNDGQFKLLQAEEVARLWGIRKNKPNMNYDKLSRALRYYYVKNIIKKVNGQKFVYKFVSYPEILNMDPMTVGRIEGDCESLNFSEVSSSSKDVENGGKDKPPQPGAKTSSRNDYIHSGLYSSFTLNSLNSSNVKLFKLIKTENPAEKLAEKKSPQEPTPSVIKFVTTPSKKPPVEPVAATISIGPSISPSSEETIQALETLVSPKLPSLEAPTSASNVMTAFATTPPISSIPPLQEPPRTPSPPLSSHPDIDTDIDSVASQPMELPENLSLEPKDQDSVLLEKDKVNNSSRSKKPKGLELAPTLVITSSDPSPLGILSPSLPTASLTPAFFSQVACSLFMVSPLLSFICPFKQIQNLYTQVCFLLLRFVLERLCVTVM
# Procedure, shortened: as §1
# ETV2 = target: T4, ETV2 (Homo sapiens, UniProt O00321 1-342); conditions: protein: recombinant; tags: N-terminal GST; dsDNA, one strand shown
# T4 sequence: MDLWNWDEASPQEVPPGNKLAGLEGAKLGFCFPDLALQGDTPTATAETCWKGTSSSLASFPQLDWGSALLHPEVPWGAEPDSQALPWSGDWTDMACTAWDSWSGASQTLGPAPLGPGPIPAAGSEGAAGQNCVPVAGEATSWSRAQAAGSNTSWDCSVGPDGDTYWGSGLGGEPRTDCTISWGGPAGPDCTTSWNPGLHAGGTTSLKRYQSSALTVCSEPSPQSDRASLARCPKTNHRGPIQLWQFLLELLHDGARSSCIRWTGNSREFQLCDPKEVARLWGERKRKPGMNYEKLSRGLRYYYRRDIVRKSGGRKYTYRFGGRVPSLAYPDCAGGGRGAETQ
# Procedure, shortened: as §1
# ELF3 = target: T5, ELF3 (Homo sapiens, UniProt P78545 1-371); conditions: protein: recombinant; tags: N-terminal GST; dsDNA, one strand shown
# T5 sequence: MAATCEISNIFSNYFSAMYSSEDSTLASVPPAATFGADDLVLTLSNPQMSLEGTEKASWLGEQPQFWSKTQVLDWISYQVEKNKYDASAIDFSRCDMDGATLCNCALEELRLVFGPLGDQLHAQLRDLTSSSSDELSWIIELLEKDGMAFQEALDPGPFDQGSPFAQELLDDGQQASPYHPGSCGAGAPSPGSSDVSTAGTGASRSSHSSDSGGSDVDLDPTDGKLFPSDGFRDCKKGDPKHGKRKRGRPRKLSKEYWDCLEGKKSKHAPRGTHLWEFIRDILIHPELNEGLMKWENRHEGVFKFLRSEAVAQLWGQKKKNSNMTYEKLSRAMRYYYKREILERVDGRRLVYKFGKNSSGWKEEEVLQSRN
# Procedure, shortened: as §1
# CRX = CRX (Homo sapiens, UniProt O43186 1-299); conditions: protein: recombinant; tags: N-terminal GST; dsDNA, one strand shown
# Procedure, shortened: as §1
# ETV1 = ETV1 (Homo sapiens, UniProt P50549 1-477); conditions: protein: recombinant; tags: N-terminal GST; dsDNA, one strand shown
# Procedure, shortened: as §1
# ERF = target: T6, ERF (Homo sapiens, UniProt P50548 1-548); conditions: protein: recombinant; tags: N-terminal GST; dsDNA, one strand shown
# T6 sequence: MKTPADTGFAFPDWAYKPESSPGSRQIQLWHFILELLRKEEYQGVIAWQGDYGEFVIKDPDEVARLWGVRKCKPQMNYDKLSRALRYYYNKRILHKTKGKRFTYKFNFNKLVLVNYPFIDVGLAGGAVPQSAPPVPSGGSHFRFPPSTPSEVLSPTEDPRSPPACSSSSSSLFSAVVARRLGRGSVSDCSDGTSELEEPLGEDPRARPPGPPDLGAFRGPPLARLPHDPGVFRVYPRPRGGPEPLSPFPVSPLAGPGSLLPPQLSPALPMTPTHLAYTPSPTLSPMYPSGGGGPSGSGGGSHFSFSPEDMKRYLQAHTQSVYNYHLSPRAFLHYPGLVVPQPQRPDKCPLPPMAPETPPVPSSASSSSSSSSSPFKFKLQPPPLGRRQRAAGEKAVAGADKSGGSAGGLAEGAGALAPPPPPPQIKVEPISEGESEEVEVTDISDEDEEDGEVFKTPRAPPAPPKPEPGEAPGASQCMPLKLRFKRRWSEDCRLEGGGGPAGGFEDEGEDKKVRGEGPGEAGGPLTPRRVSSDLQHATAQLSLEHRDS
# Procedure, shortened: as §1
# ETV3L = target: T7, ETV3L (Homo sapiens, UniProt Q6ZN32 1-361); conditions: protein: recombinant; tags: N-terminal GST; dsDNA, one strand shown
# T7 sequence: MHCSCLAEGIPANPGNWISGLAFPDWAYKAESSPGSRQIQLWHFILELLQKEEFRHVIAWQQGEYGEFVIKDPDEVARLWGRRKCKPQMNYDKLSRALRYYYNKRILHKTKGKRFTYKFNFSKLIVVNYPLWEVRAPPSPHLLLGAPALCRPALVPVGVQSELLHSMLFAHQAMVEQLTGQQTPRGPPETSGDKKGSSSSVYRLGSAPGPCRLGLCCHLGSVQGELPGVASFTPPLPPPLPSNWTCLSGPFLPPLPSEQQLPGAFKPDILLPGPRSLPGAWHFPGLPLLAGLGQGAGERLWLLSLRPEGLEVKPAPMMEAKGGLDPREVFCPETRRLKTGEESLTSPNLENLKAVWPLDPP
# Procedure, shortened: as §1
# ETS2 = target: T8, ETS2 (Homo sapiens, UniProt P15036 1-469); conditions: protein: recombinant; tags: N-terminal GST; dsDNA, one strand shown
# T8 sequence: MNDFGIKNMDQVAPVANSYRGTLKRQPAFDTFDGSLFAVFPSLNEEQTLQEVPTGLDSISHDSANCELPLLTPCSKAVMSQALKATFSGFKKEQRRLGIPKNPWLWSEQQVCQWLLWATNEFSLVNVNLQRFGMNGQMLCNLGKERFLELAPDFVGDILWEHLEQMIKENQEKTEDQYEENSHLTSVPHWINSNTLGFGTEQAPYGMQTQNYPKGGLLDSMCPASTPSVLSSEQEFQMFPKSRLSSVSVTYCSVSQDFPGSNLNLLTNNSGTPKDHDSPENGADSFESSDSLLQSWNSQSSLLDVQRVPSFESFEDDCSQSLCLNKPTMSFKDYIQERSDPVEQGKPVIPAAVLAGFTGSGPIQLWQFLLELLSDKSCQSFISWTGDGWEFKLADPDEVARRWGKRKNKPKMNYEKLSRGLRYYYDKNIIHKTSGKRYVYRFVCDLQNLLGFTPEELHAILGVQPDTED
# Procedure, shortened: as §1
# SPDEF = target: T9, SPDEF (Homo sapiens, UniProt O95238 1-335); conditions: protein: recombinant; tags: N-terminal GST; dsDNA, one strand shown
# T9 sequence: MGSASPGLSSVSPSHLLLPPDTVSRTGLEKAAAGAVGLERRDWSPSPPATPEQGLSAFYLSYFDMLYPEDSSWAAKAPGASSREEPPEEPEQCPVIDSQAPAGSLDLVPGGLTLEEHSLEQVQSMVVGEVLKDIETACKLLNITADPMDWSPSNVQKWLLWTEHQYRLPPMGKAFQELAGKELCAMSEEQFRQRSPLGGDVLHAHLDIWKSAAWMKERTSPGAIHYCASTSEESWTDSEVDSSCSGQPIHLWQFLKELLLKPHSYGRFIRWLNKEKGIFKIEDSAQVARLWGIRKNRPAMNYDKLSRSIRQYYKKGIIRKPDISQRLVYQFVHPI
# Procedure, shortened: as §1
# ETV7 = target: T10, ETV7 (Homo sapiens, UniProt Q9Y603 1-341); conditions: protein: recombinant; tags: N-terminal GST; dsDNA, one strand shown
# T10 sequence: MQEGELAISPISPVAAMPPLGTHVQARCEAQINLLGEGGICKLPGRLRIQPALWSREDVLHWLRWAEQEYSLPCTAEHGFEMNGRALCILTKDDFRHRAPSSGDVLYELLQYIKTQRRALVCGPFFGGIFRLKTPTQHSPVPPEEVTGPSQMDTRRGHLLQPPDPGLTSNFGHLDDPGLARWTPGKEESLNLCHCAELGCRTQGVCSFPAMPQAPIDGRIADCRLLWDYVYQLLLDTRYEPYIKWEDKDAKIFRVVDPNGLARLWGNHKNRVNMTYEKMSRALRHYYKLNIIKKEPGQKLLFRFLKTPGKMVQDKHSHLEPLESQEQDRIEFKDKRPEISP
# Procedure, shortened: as §1
# ELF5 = target: T11, ELF5 (Homo sapiens, UniProt Q9UKW6-2 1-255); conditions: protein: recombinant; tags: N-terminal GST; dsDNA, one strand shown
# T11 sequence: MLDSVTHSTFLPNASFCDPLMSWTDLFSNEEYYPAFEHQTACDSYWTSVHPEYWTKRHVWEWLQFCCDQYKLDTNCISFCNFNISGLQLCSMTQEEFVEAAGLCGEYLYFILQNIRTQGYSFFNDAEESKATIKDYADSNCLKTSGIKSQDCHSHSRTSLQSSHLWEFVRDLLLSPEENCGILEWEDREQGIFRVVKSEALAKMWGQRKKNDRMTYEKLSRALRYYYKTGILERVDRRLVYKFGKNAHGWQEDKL
# Procedure, shortened: as §1
# ETV3 = target: T12, ETV3 (Homo sapiens, UniProt P41162-2 1-143); conditions: protein: recombinant; tags: N-terminal GST; dsDNA, one strand shown
# T12 sequence: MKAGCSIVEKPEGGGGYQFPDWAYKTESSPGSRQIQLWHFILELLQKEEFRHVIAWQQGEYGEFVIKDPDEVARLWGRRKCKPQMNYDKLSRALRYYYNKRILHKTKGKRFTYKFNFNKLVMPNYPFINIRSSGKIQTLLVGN
# Procedure, shortened: as §1
# ETV6 = ETV6 (Homo sapiens, UniProt P41212 1-452); conditions: protein: recombinant; tags: N-terminal GST; dsDNA, one strand shown
# Procedure, shortened: as §1
# ETV5, sequence (P41161 whole entry): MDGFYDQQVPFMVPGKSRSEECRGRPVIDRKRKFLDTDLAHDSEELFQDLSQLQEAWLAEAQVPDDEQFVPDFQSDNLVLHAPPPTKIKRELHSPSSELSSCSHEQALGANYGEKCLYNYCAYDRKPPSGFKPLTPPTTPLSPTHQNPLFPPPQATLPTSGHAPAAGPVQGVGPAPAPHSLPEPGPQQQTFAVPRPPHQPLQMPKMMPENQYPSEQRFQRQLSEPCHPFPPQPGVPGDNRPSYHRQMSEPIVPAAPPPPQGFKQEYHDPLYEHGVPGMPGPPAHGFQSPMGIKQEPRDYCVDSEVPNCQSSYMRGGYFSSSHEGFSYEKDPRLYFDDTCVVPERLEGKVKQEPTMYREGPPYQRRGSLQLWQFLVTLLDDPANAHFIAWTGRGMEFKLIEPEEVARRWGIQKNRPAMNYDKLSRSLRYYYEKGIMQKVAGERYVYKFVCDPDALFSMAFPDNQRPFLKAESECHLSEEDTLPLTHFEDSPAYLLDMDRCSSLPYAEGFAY
# HSF1, sequence (Q00613 whole entry): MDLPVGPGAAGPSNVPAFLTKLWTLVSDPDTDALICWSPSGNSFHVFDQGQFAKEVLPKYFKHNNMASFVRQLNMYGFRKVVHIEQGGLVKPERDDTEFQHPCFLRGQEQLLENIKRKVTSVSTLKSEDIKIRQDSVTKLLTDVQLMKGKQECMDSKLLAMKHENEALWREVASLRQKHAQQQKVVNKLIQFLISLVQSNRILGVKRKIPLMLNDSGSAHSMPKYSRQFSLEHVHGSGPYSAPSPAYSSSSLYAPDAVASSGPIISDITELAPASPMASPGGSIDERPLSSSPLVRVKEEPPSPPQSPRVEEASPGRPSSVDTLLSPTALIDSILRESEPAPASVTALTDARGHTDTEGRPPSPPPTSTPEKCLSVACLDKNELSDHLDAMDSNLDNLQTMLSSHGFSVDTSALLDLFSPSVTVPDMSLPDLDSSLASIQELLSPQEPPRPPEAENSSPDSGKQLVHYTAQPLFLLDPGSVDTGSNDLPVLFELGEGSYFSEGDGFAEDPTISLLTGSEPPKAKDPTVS
# CRX, sequence (O43186 whole entry): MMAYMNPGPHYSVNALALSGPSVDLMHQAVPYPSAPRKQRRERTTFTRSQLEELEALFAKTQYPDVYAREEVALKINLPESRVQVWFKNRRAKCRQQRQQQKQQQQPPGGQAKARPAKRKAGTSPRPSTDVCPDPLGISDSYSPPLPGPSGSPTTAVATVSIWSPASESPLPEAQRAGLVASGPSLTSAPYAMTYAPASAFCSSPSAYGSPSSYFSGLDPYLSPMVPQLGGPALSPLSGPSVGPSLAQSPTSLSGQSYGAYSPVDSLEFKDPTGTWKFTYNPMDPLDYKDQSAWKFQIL
# ELF4, sequence (Q99607 whole entry): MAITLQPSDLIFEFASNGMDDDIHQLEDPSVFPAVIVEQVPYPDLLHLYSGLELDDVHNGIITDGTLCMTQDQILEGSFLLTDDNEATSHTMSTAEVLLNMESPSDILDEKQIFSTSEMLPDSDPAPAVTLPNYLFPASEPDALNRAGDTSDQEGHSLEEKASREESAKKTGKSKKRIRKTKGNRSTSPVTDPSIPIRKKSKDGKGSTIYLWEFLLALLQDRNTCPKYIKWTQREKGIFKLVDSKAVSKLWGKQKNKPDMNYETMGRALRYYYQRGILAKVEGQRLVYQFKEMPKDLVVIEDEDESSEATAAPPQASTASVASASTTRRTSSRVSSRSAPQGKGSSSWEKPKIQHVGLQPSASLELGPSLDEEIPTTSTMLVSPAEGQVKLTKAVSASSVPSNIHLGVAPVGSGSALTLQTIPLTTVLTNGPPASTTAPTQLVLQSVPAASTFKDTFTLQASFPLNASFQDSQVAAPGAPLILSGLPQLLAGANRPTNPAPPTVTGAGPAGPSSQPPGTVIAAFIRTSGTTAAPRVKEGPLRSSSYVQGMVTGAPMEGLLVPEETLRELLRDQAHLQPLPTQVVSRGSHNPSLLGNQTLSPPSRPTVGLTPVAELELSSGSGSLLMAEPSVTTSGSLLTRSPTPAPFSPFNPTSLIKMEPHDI
# ETV6, sequence (P41212 whole entry): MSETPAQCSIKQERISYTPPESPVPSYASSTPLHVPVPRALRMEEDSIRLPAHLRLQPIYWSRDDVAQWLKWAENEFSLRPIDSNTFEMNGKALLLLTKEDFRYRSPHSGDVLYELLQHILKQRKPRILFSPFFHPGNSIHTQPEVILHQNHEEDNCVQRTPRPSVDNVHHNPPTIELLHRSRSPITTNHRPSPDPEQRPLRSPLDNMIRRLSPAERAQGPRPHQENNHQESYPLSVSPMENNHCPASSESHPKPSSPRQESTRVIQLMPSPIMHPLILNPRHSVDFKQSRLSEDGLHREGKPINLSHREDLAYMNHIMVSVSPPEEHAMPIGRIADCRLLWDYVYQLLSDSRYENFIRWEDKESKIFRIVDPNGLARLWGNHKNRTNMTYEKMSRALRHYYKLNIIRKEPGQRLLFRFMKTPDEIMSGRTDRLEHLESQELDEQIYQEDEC
# ETV1, sequence (P50549 whole entry): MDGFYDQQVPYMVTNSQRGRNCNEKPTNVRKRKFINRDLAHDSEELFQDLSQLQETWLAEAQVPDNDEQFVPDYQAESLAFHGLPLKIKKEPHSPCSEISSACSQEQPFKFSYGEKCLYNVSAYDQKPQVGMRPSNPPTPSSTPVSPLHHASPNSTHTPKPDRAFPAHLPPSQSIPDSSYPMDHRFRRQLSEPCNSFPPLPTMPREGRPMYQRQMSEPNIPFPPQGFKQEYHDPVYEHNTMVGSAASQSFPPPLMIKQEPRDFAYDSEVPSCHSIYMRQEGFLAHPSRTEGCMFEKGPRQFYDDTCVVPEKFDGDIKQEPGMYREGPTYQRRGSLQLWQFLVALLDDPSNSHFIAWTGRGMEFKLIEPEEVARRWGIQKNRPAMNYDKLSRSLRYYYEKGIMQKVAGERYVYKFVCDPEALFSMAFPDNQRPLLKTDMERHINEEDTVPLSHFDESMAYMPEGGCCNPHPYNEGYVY
sequence,measurement,setting,value
TATATC,binding signal,FEV,"1.58 fold enrichment (6-mer frequency, TF over GST control)"
same,binding signal,ETV5,"1.6 fold enrichment (6-mer frequency, TF over GST control)"
same,binding signal,HSF1,"1.33 fold enrichment (6-mer frequency, TF over GST control)"
same,binding signal,SPIC,"1.67 fold enrichment (6-mer frequency, TF over GST control)"
same,binding signal,ELF4,"1.58 fold enrichment (6-mer frequency, TF over GST control)"
same,binding signal,ELK4,"1.53 fold enrichment (6-mer frequency, TF over GST control)"
same,binding signal,ETV2,"1.54 fold enrichment (6-mer frequency, TF over GST control)"
same,binding signal,ELF3,"1.36 fold enrichment (6-mer frequency, TF over GST control)"
same,binding signal,CRX,"1.67 fold enrichment (6-mer frequency, TF over GST control)"
same,binding signal,ETV1,"1.54 fold enrichment (6-mer frequency, TF over GST control)"
same,binding signal,ERF,"1.61 fold enrichment (6-mer frequency, TF over GST control)"
same,binding signal,ETV3L,"1.56 fold enrichment (6-mer frequency, TF over GST control)"
same,binding signal,ETS2,"1.64 fold enrichment (6-mer frequency, TF over GST control)"
same,binding signal,SPDEF,"2.19 fold enrichment (6-mer frequency, TF over GST control)"
same,binding signal,ETV7,"1.48 fold enrichment (6-mer frequency, TF over GST control)"
same,binding signal,ELF5,"1.66 fold enrichment (6-mer frequency, TF over GST control)"
same,binding signal,ETV3,"1.68 fold enrichment (6-mer frequency, TF over GST control)"
same,binding signal,ETV6,"1.5 fold enrichment (6-mer frequency, TF over GST control)"
